In PubChem BioAssay (NCI):
This is part of a sample that, as a whole, favours compounds with a hit. Of some 83,000 tested, about 20% had one in any assay.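 Single-concentration screen, 48 h exposure, 96-well plates. Endpoint: percent growth. Below 10 = active.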 Activity calls are given as the source filed them.

How the values were obtained:
Test in all cases: NCI-60 one-dose screen, 48 h (100 = growth as untreated, 0 = no growth, -100 = all killed)
Settings in all cases: 10 µM unless noted
[1] = tested on: BT-549 breast
[2] = tested on: MDA-MB-435 melanoma
[3] = tested on: SW-620 colon
[4] = tested on: MCF7 breast
[5] = tested on: HCT-116 colon
[6] = tested on: HCC-2998 colon
[7] = tested on: KM12 colon

Measured: growth

Cc1ccc2c(c1)O/C(=C\c1ccc([N+](=O)[O-])o1)C2=O
active: [2] -8.75% | [3] -56.5% | [4] 9.48% | [5] -47.7%
inactive: [1] 25.9% | [6] 64.3% | [7] 86%

O=C(C(=O)N1CCCCC1)c1ccc(OC2OC(CO)C(O)C(O)C2O)cc1 (configuration not stated)
inactive: [1] 116% | [2] 107% | [3] 109% | [4] 94.3% | [5] 109% | [6] 108% | [7] 115%

COC(=O)CCC1=C(C)/C(=C/c2[nH]c(-c3ccc[nH]3)cc2OC)N=C1C
active: [2] -13.5% | [3] 8.99% | [4] 1.82% | [5] -61.8% | [6] 9.8% | [7] 5.49%
inactive: [1] 14.3%

Nc1nc(SCc2ccccc2Cl)c(-c2ccccc2)c(SCc2ccccc2Cl)n1
inactive: [1] 113% | [2] 88.8% | [3] 77.3% | [4] 78% | [5] 82.2% | [6] 99% | [7] 85.7%

O=C(Nc1ccc(Cl)cc1Cl)Nc1ccc(-c2cccnc2)cc1N1CCC(CO)CC1
inactive: [1] 66.6% | [2] 21.4% | [3] 17.6% | [4] 20% | [5] 18.1% | [6] 35.2% | [7] 25.3%

O=C(Nc1ccc(Nc2ccncc2)cc1)c1ccc(Nc2ccnc3ccc([N+](=O)[O-])cc23)cc1[N+](=O)[O-]
active: [7] 2.06%
inactive: [1] 38.8% | [2] 63.1% | [3] 96.8% | [4] 50.8% | [5] 54.4% | [6] 104%

Cc1c(C(N)=O)sc2c1C(=O)N(Cc1ccccc1)C1=NN=C(c3ccc(Cl)cc3)CN12
inactive: [1] 58.2% | [2] 66.3% | [3] 57.5% | [4] 37.8% | [5] 18.8% | [6] 40.9% | [7] 42.6%

O=C(Nc1ccc(C2=NCCCN2)cc1)Nc1ccc(C2=NCCCN2)cc1
inactive: [1] 100% | [2] 95.3% | [3] 99.4% | [4] 94% | [5] 67.4% | [6] 117% | [7] 100%

COc1cc(OC)c2sc(-c3ccc(-n4cncc4-c4ccc(N)cc4)cc3)nc2c1
inactive: [1] 82.4% | [2] 62.9% | [3] 91.2% | [4] 63.4% | [5] 70.2% | [6] 96.2% | [7] 64.1%

O=C(Nc1ccc(Cl)cc1)c1cc2c(cc1O)[nH]c1ccccc12
active: [2] -25.6% | [4] 8.67% | [6] -21.5%
inactive: [1] 26.5% | [3] 19.1% | [5] 14.1% | [7] 37.5%

CCCC[N+](CCCC)=c1ccc2nc3c(C)cc(N(CC)CC)cc3sc-2c1
inactive: [6] 24.4%
active: [1] 2.12% | [2] -88.1% | [3] -71.9% | [4] -50% | [5] -24.7% | [7] 0.608%

CCC1=C(c2ccc(OC)cc2)C(C)Oc2cc(OC(C)=O)ccc21 (configuration not stated)
inactive: [1] 95.4% | [2] 40.7% | [3] 90.5% | [4] 82.4% | [5] 74.5% | [6] 107% | [7] 77.7%

CN(C)c1ccc(/C=C(\C#N)c2nc3ccccc3c(=O)[nH]2)cc1
inactive: [1] 87.9% | [2] 86.7% | [3] 82.6% | [4] 73.5% | [5] 76.9% | [6] 84.8% | [7] 79.9%

COc1ccc2c(c1)nc(N)c1c3cc(OC)c(OC)cc3cn21
inactive: [1] 79.8% | [3] 34.5% | [4] 17.5% | [5] 27.7% | [6] 54.5% | [7] 26.9%
active: [2] -26.7%

COc1ccc2nc(-c3ccc(-n4cncc4-c4ccc(OC)c(N)c4)cc3)sc2c1
inactive: [1] 102% | [2] 105% | [3] 97.4% | [4] 82.1% | [5] 98.4% | [6] 111% | [7] 105%

CCCCCCCC1(C)NC(=O)NC1=O (configuration not stated)
inactive: [1] 121% | [2] 123% | [3] 100% | [4] 97.6% | [5] 103% | [6] 140% | [7] 113%

COc1ccc(-n2nnc(C(=O)O)c2-c2cc(OC)c(OC)c(OC)c2)cc1
inactive: [1] 101% | [2] 121% | [3] 104% | [4] 102% | [5] 100% | [6] 99.1% | [7] 105%

C=C(C[C@](O)(C(=O)/C=C/c1ccc(Cl)cc1)C(=O)OC)c1ccccc1
active: [4] 5.85%
inactive: [1] 79.5% | [2] 66.5% | [3] 30.3% | [5] 34.9% | [6] 41.9% | [7] 15.3%

CCCCCCCCCCCCNc1ncnc2[nH]ncc12
inactive: [1] 62.9% | [2] 71.7% | [3] 83.1% | [4] 59% | [5] 53.3% | [6] 92.4% | [7] 79.2%

O=C(Nc1ccc(Cl)cc1)Nc1ccc(Nc2nncc3ccccc23)cc1
inactive: [1] 15.7% | [2] 13.7% | [3] 27% | [5] 15.2% | [6] 30.7% | [7] 18.9%
active: [4] 5.46%

Cc1ccc(NC(=O)COC(=O)c2ccc(S(=O)(=O)N3CCCCCC3)cc2)cc1
inactive: [1] 141% | [2] 107% | [3] 107% | [4] 102% | [5] 103% | [6] 91.5% | [7] 97.7%

O=C1OCC/C1=C\OCCCO/C=C1\CCOC1=O
inactive: [1] 96.9% | [2] 104% | [3] 109% | [4] 104% | [5] 109% | [6] 114% | [7] 114%

CC1CC(C)/C(=N/NC(N)=O)C(C(O)CC2CCC(=O)NC2=O)C1 (configuration not stated)
inactive: [1] 53.1% | [2] 34.3% | [3] 34.3% | [4] 36.7% | [5] 24% | [6] 58.8% | [7] 32.3%

O=C(NN(C(=O)c1ccccc1)c1cccs1)c1ccccc1
inactive: [1] 98% | [2] 124% | [3] 104% | [4] 110% | [5] 93.7% | [6] 103% | [7] 117%

O=C(CN1CCCCC1)Sc1nnc2sc3ccccc3n12
inactive: [1] 104% | [2] 111% | [3] 101% | [4] 92.9% | [5] 95.3% | [6] 116% | [7] 104%

O=C1OC(c2ccc(-c3ccccc3)cc2)=C/C1=C/c1cccs1
inactive: [1] 92% | [2] 99% | [3] 105% | [4] 41.6% | [5] 93.3% | [6] 112% | [7] 88.1%

COc1ccc2c(c1)C(=O)/C(=C/c1ccc([N+](=O)[O-])s1)O2
active: [1] -52.9% | [2] -70.4% | [3] -69.7% | [4] 3% | [5] -0.508% | [6] -6.91% | [7] -19.3%

CCN1C(=O)c2ccc3c4c(ccc(c24)C1=O)C(=O)N(CCCNCc1ccccc1OC)C3=O
active: [1] -75.9% | [2] -80.3% | [3] -57.4% | [4] -25.5% | [5] -79% | [6] -82.6% | [7] -35.1%

Cc1nnc(Nc2ccc(NC(=O)Nc3ccc(Cl)cc3)cc2)c2ccccc12
active: [2] -40% | [5] 7.67%
inactive: [1] 11.4% | [3] 20.3% | [4] 24.9% | [6] 40.5% | [7] 14.1%

N#Cc1c(N)[nH]c(S)c1C#N
inactive: [1] 99.4% | [2] 98.4% | [3] 107% | [4] 92.1% | [5] 97.9% | [6] 95.6% | [7] 116%

O=C1C[C@@H]2/C(=C(O)\C=C\c3ccccc3)C(=O)C=C[C@@H]2O1
active: [1] -40.5% | [2] -31.6% | [3] -33.2% | [4] 6.03% | [5] -90.6% | [7] -91%
inactive: [6] 99.6%

Nc1ccc2c3c(cccc13)-c1ccccc1-2
inactive: [1] 71% | [2] 96.5% | [3] 102% | [4] 88.8% | [5] 92.2% | [6] 103% | [7] 87.8%

N#Cc1c(N2CCOCC2)nc2sc3cc(Cl)ccc3n2c1=N
inactive: [1] 129% | [2] 114% | [3] 98.3% | [4] 74.7% | [5] 103% | [6] 122% | [7] 82.3%

COC(=O)[C@]1(C(C)C)N[C@H](c2cn(-c3ccccc3)nc2-c2ccccc2)[C@@H]2C(=O)N(c3ccc(Cl)cc3)C(=O)[C@@H]21
inactive: [1] 86.7% | [2] 105% | [3] 99.4% | [4] 96.6% | [5] 89.8% | [6] 109% | [7] 95.3%

C[C@]12CC[C@@H]3c4ccc(O)cc4CC[C@H]3[C@@H]1CC[C@@H]2NS(=O)(=O)c1cccc(Br)c1
inactive: [1] 69.2% | [2] 48.4% | [3] 81.4% | [4] 37.5% | [5] 44.2% | [6] 89.4% | [7] 51.2%

O=[N+]([O-])c1cnc(Sc2ccncn2)c([N+](=O)[O-])c1
inactive: [1] 111% | [2] 91.1% | [3] 26.4% | [4] 56.1% | [6] 102% | [7] 107%
active: [5] -59%
